The whole screen tested about 5,500 compounds, of which about 2,000 (36%) were called active. About 18% were inconclusive and are not listed. Cut-off read from the data, not from the text of the source: active = normalized growth mostly below about 0.91 (no sharp cut-off); inconclusive = no clear call, values can overlap the other calls; inactive = mostly above about 0.92. The list shows a part of the results.
Test: chemical genetic growth profiling, strain panel (AID 1159580);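 note: tested at 20 µM; growth read once vehicle control cultures reached saturation at 30 °C; 1 = growth at the plate median or of vehicle wells; lower values mean less growth of the strain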
Details: S. cerevisiae deletion strains, growth OD
[1] = locus YAL021C, strain ccr4, active compounds read low
[2] = locus YAL026C, strain drs2, active compounds read low
[3] = locus YAL030W, strain snc1, active compounds read low
[4] = locus YBL061C, strain skt5, active compounds read low
[5] = locus YBR009C, strain hhf1, active compounds read low
[6] = locus YBR023C, strain chs3, active compounds read low
[7] = locus YBR171W, strain sec66, active compounds read low
[8] = locus YBR231C, strain swc5, active compounds read low
[9] = locus YBR279W, strain paf1, active compounds read low
[10] = locus YCL011C, strain gbp2, active compounds read low
[11] = locus YCL016C, strain dcc1, active compounds read low
[12] = locus YCL061C, strain MRC1, active compounds read low
[13] = locus YCL069W, strain vba3, active compounds read low
[14] = locus YCR088W, strain abp1, active compounds read low
[15] = locus YDL005C, strain med2, active compounds read low
[16] = locus YDL040C, strain nat1, active compounds read low
[17] = locus YDR001C, strain nth1, active compounds read low
[18] = locus YDR069C, strain doa4, active compounds read low
[19] = locus YDR137W, strain rgp1, active compounds read low
[20] = locus YDR159W, strain sac3, active compounds read low
[21] = locus YDR297W, strain sur2, active compounds read low
[22] = locus YDR334W, strain swr1, active compounds read low
[23] = locus YDR335W, strain msn5, active compounds read low
[24] = locus YDR392W, strain spt3, active compounds read low
[25] = locus YEL003W, strain gim4, active compounds read low
[26] = locus YEL037C, strain rad23, active compounds read low
[27] = locus YEL061C, strain CIN8 (second series), active compounds read low
[28] = locus YER015W, strain faa2, active compounds read low
[29] = locus YER016W, strain bim1, active compounds read low
[30] = locus YER111C, strain swi4, active compounds read low
[31] = locus YER155C, strain BEM2 (second series), active compounds read low
[32] = locus YFR010W, strain ubp6, active compounds read low
[33] = locus YGL167C, strain pmr1, active compounds read low
[34] = locus YGL173C, strain kem1, active compounds read low
[35] = locus YGL227W, strain vid30, active compounds read low
[36] = locus YGL240W, strain doc1, active compounds read low
[37] = locus YGL253W, strain hxk2, active compounds read low
[38] = locus YHR013C, strain ard1, active compounds read low
[39] = locus YHR027C, strain rpn1, active compounds read low
[40] = locus YHR030C, strain SLT2, active compounds read low
[41] = locus YHR079C, strain IRE1, active compounds read low
[42] = locus YHR142W, strain chs7, active compounds read low
[43] = locus YJL092W, strain hpr5, active compounds read low
[44] = locus YJL095W, strain BCK1 (second series), active compounds read low
[45] = locus YJL095W, strain BCK1, active compounds read low
[46] = locus YJL115W, strain asf1, active compounds read low
[47] = locus YJL129C, strain trk1, active compounds read low
[48] = locus YJL154C, strain vps35, active compounds read low
[49] = locus YJL164C, strain tpk1, active compounds read low
[50] = locus YJL166W, strain qcr8, active compounds read low
[51] = locus YJL187C, strain SWE1, active compounds read low
[52] = locus YJR066W, strain TOR1, active compounds read low
[53] = locus YKL160W, strain elf1, active compounds read low
[54] = locus YKR026C, strain gcn3, active compounds read low
[55] = locus YKR091W, strain srl3, active compounds read low
[56] = locus YLL001W, strain dnm1, active compounds read low
[57] = locus YLL026W, active compounds read low
[58] = locus YLL041C, strain sdh2, active compounds read low
[59] = locus YLR027C, strain aat2, active compounds read low
[60] = locus YLR113W, strain HOG1, active compounds read low
[61] = locus YLR221C, strain rsa3, active compounds read low
[62] = locus YLR258W, strain gsy2, active compounds read low
[63] = locus YLR262C, strain YPT6 (second series), active compounds read low
[64] = locus YLR320W, strain mms22, active compounds read low
[65] = locus YLR342W, strain FKS1, active compounds read low
[66] = locus YLR357W, strain rsc2, active compounds read low
[67] = locus YLR370C, strain arc18, active compounds read low
[68] = locus YLR384C, strain iki3, active compounds read low
[69] = locus YML120C, strain ndi1, active compounds read low
[70] = locus YMR058W, strain fet3, active compounds read low
[71] = locus YMR125W, strain sto1, active compounds read low
[72] = locus YMR129W, active compounds read low
[73] = locus YMR205C, strain PFK2, active compounds read low
[74] = locus YMR231W, strain pep5, active compounds read low
[75] = locus YNL071W, strain lat1, active compounds read low
[76] = locus YNL183C, strain NPR1, active compounds read low
[77] = locus YNL209W, strain ssb2, active compounds read low
[78] = locus YNL248C, strain rpa49, active compounds read low
[79] = locus YNL322C, strain KRE1 (second series), active compounds read low
[80] = locus YNR049C, strain mso1, active compounds read low
[81] = locus YOR001W, strain rrp6, active compounds read low
[82] = locus YOR070C, strain gyp1, active compounds read low
[83] = locus YOR080W, strain dia2, active compounds read low
[84] = locus YOR083W, strain WHI5, active compounds read low
[85] = locus YOR106W, strain vam3, active compounds read low
[86] = locus YOR231W, strain MKK1, active compounds read low
[87] = locus YOR265W, strain rbl2, active compounds read low
[88] = locus YOR270C, strain vph1, active compounds read low
[89] = locus YOR290C, strain snf2, active compounds read low
[90] = locus YPL051W, strain arl3, active compounds read low
[91] = locus YPL078C, strain atp4, active compounds read low
[92] = locus YPL106C, strain sse1, active compounds read low
[93] = locus YPL240C, strain hsp82, active compounds read low
[94] = locus YPL256C, strain CLN2, active compounds read low

Measured: normalized growth

C=CCSCC=C
inactive: [1] 0.972 | [2] 0.971 | [3] 0.962 | [4] 0.979 | [5] 0.981 | [6] 0.987 | [7] 0.965 | [8] 1.03 | [9] 0.992 | [10] 0.966 | [11] 0.975 | [12] 0.972 | [13] 0.98 | [14] 0.99 | [15] 0.985 | [16] 0.993 | [17] 0.96 | [18] 0.947 | [19] 0.971 | [20] 0.991 | locus YDR195W, strain ref2 0.961 | [21] 0.982 | [22] 0.935 | [23] 0.987 | [24] 0.916 | [25] 0.986 | [26] 0.972 | [27] 0.982 | [28] 0.958 | [29] 0.991 | [30] 0.966 | [31] 0.974 | [32] 0.953 | [33] 0.971 | [34] 0.941 | [35] 0.986 | [36] 0.981 | [37] 0.967 | [38] 0.957 | [39] 0.96 | [40] 1.03 | [41] 1.03 | [42] 0.934 | [43] 0.961 | [44] 0.996 | [45] 1.03 | [46] 0.938 | [47] 0.95 | [48] 0.978 | [49] 0.981 | [50] 0.977 | [51] 0.986 | [52] 0.931 | [53] 1 | [54] 0.989 | [55] 0.983 | [56] 0.966 | [57] 0.974 | [58] 0.975 | [59] 0.953 | [60] 1.02 | [61] 0.973 | [62] 0.989 | [63] 0.983 | [64] 0.995 | [65] 0.983 | [66] 0.963 | [67] 0.977 | [68] 0.99 | [69] 0.973 | [70] 0.97 | [71] 0.966 | [72] 0.979 | [73] 0.969 | [74] 0.98 | [75] 0.991 | [76] 0.94 | [77] 0.985 | [78] 0.98 | [79] 0.955 | [80] 0.964 | [81] 0.992 | [82] 0.976 | [83] 0.974 | [84] 0.989 | [85] 0.977 | [86] 1.02 | [87] 1.01 | [88] 0.945 | [89] 0.903 | [90] 0.991 | [91] 0.988 | [92] 0.943 | [93] 0.974 | [94] 1.03

C=CCSSCC=C
inactive: [1] 1.02 | [2] 1.04 | [3] 1.03 | [4] 1.03 | [5] 1.03 | [6] 1.02 | [7] 1.04 | [8] 1.04 | [9] 1.02 | [10] 1.04 | [11] 1.03 | [12] 1.03 | [13] 1.03 | [14] 1.04 | [15] 1.05 | [16] 1.03 | [17] 1.04 | [18] 1.03 | [19] 1.07 | [20] 1.08 | locus YDR195W, strain ref2 1.04 | [21] 1.03 | [22] 1.03 | [23] 1.04 | [24] 0.901 | [25] 1.03 | [26] 1.03 | [27] 1.02 | [28] 1.03 | [29] 1.03 | [30] 1.06 | [31] 0.951 | [32] 1.05 | [33] 1.04 | [34] 1.05 | [35] 1.05 | [36] 1.05 | [37] 1.04 | [38] 1.02 | [39] 1.04 | [40] 0.858 | [42] 1.02 | [43] 1.04 | [44] 1.03 | [46] 1.04 | [47] 1.03 | [48] 1.02 | [49] 1.01 | [50] 1.03 | [51] 1.03 | [52] 0.879 | [53] 1.01 | [54] 1.03 | [55] 1.03 | [56] 1.01 | [57] 1.03 | [58] 1.03 | [59] 1.03 | [60] 0.881 | [61] 1.01 | [62] 1.03 | [63] 1.03 | [64] 1.05 | [65] 1.04 | [66] 0.974 | [67] 1.04 | [68] 1.03 | [69] 1.02 | [70] 1.03 | [71] 1.01 | [72] 1.04 | [73] 1.05 | [74] 1.03 | [75] 0.923 | [76] 0.864 | [77] 1.03 | [78] 0.96 | [79] 1.04 | [80] 1.03 | [81] 1.01 | [82] 1.02 | [83] 1.04 | [84] 0.998 | [85] 1.04 | [87] 1.03 | [88] 1.05 | [89] 0.975 | [90] 1 | [91] 1.01 | [92] 1.07 | [93] 1.03 | [94] 0.862
active: [41] 0.841 | [45] 0.822 | [86] 0.823
